# Columns and labels:
# [1] = target: T1, cGMP-dependent protein kinase 1 (Homo sapiens) (UniProt Q13976); conditions: at 1 µM
# T1 sequence (whole entry): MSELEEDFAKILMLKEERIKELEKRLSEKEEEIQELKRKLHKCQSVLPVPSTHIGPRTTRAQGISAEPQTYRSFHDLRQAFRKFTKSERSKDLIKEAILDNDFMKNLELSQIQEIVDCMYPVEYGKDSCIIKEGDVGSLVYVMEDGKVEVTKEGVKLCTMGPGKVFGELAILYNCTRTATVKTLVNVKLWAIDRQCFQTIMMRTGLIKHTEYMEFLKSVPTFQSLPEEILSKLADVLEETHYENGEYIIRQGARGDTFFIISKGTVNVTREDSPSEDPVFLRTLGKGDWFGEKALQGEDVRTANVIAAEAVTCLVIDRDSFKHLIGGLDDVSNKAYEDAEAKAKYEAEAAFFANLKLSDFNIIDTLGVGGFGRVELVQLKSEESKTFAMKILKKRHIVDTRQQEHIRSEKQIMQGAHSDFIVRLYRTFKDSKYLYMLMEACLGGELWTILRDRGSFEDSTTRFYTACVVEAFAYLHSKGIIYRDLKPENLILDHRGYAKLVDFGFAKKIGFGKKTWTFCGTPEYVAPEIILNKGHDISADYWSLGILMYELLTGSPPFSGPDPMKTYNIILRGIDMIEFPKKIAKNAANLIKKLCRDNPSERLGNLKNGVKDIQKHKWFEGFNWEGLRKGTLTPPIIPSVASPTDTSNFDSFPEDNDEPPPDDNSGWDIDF
# [2] = target: T1, cGMP-dependent protein kinase 1 (Homo sapiens); conditions: at 10 µM
# [3] = target: T1, cGMP-dependent protein kinase 1 (Homo sapiens); conditions: at 1 µM; remark: listed apart in the source
# [4] = target: T1, cGMP-dependent protein kinase 1 (Homo sapiens); conditions: at 10 µM; remark: listed apart in the source
# [5] = target: T2, MAP kinase-activated protein kinase 5 (Homo sapiens) (UniProt Q8IW41); conditions: at 1 µM
# T2 sequence (whole entry): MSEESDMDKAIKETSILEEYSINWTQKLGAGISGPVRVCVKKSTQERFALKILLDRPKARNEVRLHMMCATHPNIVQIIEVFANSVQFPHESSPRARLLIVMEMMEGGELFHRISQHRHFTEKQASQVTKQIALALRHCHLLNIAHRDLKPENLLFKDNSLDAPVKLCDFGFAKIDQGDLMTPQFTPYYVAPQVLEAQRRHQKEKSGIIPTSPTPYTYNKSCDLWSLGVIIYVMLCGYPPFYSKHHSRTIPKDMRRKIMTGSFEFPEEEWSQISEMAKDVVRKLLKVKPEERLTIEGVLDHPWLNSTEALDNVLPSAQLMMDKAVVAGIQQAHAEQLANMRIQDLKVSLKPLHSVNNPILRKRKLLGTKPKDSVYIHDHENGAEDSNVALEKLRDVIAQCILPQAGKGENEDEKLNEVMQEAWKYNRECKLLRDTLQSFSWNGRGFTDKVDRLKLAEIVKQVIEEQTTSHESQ
# [6] = target: T2, MAP kinase-activated protein kinase 5 (Homo sapiens); conditions: at 10 µM
# [7] = target: Serine/threonine-protein kinase N2 (Homo sapiens) (UniProt Q16513); conditions: at 1 µM
# [8] = target: Serine/threonine-protein kinase N2 (Homo sapiens) (UniProt Q16513); conditions: at 10 µM
# [9] = target: Tyrosine-protein kinase FRK (Homo sapiens) (UniProt P42685); conditions: at 1 µM
# [10] = target: Tyrosine-protein kinase FRK (Homo sapiens) (UniProt P42685); conditions: at 10 µM
# Chain of Serine/threonine-protein kinase N2 (Homo sapiens) (Q16513 whole entry, looked up): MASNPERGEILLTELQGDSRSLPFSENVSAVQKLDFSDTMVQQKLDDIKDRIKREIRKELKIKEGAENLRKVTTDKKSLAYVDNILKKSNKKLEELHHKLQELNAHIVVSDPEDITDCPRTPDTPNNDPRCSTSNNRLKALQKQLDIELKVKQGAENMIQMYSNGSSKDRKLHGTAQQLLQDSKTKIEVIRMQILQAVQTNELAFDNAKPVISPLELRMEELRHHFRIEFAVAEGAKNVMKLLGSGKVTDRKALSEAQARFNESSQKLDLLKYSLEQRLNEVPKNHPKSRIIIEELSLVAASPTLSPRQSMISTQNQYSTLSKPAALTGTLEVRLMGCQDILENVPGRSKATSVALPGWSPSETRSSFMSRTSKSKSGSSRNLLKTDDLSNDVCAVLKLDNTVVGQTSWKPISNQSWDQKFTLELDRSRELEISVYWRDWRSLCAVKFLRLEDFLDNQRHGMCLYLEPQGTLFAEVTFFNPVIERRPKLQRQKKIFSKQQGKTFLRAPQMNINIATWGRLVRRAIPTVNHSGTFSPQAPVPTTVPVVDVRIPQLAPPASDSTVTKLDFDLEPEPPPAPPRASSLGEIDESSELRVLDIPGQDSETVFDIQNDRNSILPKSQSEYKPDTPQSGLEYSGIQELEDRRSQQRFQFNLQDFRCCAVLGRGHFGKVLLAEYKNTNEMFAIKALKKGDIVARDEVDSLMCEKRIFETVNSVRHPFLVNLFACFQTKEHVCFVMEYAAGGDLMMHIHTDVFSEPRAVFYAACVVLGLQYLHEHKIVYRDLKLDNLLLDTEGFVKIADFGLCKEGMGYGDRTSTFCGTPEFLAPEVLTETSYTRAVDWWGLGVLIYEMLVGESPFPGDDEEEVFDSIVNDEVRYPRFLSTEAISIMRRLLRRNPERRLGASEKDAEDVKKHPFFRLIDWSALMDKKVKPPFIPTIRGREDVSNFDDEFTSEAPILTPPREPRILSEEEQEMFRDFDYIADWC
# Chain of Tyrosine-protein kinase FRK (Homo sapiens) (P42685 whole entry): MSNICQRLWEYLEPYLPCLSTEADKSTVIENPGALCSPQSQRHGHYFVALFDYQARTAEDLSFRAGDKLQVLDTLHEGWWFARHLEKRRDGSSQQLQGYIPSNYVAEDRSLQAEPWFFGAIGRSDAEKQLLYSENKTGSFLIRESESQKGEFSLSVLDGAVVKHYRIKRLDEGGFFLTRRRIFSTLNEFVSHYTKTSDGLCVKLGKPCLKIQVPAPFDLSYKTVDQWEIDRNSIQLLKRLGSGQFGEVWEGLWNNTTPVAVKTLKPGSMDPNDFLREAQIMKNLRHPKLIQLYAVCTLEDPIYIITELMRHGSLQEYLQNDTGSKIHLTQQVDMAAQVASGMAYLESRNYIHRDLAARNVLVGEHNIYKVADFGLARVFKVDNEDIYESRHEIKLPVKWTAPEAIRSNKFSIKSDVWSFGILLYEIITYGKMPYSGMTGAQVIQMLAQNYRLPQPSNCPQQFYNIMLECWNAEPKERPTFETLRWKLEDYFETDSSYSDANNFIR
SMILES,residual activity [1] [%],residual activity [2] [%],residual activity [3] [%],residual activity [4] [%],residual activity [5] [%],residual activity [6] [%],residual activity [7] [%],residual activity [8] [%],residual activity [9] [%],residual activity [10] [%]
CC#CC(=O)Nc1cc2c(Nc3ccc(F)c(Cl)c3)ncnc2cn1,103,102,86,92,84,77,94,98,97,92
CO[C@H]1C[C@@H]2CC[C@@H](C)[C@@](O)(O2)C(=O)C(=O)N2CCCC[C@H]2C(=O)O[C@H]([C@H](C)C[C@@H]2CC[C@@H](O)[C@H](OC)C2)CC(=O)[C@H](C)/C=C(\C)[C@@H](O)[C@@H](OC)C(=O)[C@H](C)C[C@H](C)/C=C/C=C/C=C/1C,101,128,86,85,57,62,95,116,95,112
O=Nc1c(-c2c(O)[nH]c3ccccc23)[nH]c2ccccc12,77,67,79,45,78,24,91,48,13,6
COc1ccc(CNc2nc(N(CCO)CCO)nc3c2ncn3C(C)C)cc1,93,101,109,101,100,102,104,77,95,87
COc1cccc(-c2cc(=O)c3ccccc3o2)c1N,95,89,114,102,125,108,94,90,93,86
Cc1nc2cc3nc(-c4cccs4)cnc3cc2n1C,117,96,99,103,81,56,97,100,99,76
O=C(Nc1cccc(Nc2cc(Nc3cccc(C(F)(F)F)c3)ncn2)c1)C1CC1,117,100,81,88,110,24,93,93,101,73
Oc1c2ccccc2c2c3c(cccc13)N=N2,79,79,90,60,59,14,74,32,91,58
C[C@@H](N)[C@H]1CC[C@H](C(=O)Nc2ccncc2)CC1,77,31,73,30,112,102,16,4,98,97
CCOc1cc2ncnc(Nc3cccc(Br)c3)c2cc1OCC,108,91,95,66,79,82,93,79,40,5
O=C(O)c1ccc2c3c1cccc3c(=O)n1c3ccccc3nc21,95,97,98,83,81,62,96,86,95,90
CN(C)c1ccc(/C=C2\C(=O)Nc3ccccc32)cc1,121,115,65,84,113,65,113,120,97,76
c1ccc(-c2n[nH]c3c2oc2ccccc23)cc1,99,100,75,93,97,58,–,–,–,–
Nc1n[nH]c2nnc(-c3c(-c4ccccc4)nn4ccccc34)cc12,95,104,92,76,104,101,91,76,99,46
O=C1NC(=O)c2c1c1c3ccccc3[nH]c1c1[nH]c3cc(Br)ccc3c21,99,113,92,83,105,106,87,84,94,90
Oc1ccc(Nc2nc(-c3ccc(Cl)cc3)cs2)cc1,100,99,113,111,115,69,110,107,104,118

SMILES,residual activity [1] [%],residual activity [2] [%],residual activity [3] [%],residual activity [4] [%],residual activity [5] [%],residual activity [6] [%],residual activity [7] [%],residual activity [8] [%],residual activity [9] [%],residual activity [10] [%]
CNc1cc2c(Nc3cccc(Br)c3)ncnc2cn1,112,108,75,62,89,94,84,93,92,37
O=C1c2ccccc2-[n+]2ccc3c([nH]c4ccccc43)c21,94,116,83,75,119,124,86,92,95,92
Cc1ccc(S(=O)(=O)/C=C/C#N)cc1,85,99,107,92,110,111,90,87,70,82
COc1cc2ncnc(N3CCN(C(=O)Nc4ccc(Oc5ccccc5)cc4)CC3)c2cc1OC,99,110,68,72,78,79,88,112,96,127
Cn1cc(/C=C2\C(=O)Nc3ccc(S(N)(=O)=O)cc32)c2ccccc21,103,101,77,54,62,54,58,23,74,35
COc1ccc(OC)c2c(=S)c3ccccc3[nH]c12,93,109,94,76,96,90,99,88,95,99
Cc1cncc2cccc(S(=O)(=O)N3CCCN(C(=O)CN)C[C@H]3C)c12,93,44,74,19,82,98,22,7,87,70
CCC(=O)Nc1ccc2ncnc(Nc3cccc(Br)c3)c2c1,108,96,89,81,74,74,90,99,94,59
CC(C)n1cnc2c(NCc3ccccc3)nc(NCCCO)nc21,89,101,95,83,115,115,110,99,88,80
COc1cc2ncnc(Nc3ccc(O)c(Br)c3)c2cc1OC,94,76,70,47,77,70,87,61,35,5
O=c1cc(-c2cccc3c2Sc2ccccc2S3)oc(N2CCOCC2)c1,102,105,81,80,99,40,112,97,94,92
CO[C@@H]1[C@H](N(C)C(=O)c2ccccc2)C[C@H]2O[C@]1(C)n1c3ccccc3c3c4c(c5c6ccccc6n2c5c31)C(=O)NC4,8,4,4,3,102,57,2,1,33,23
Cn1cnc2cc3c(Nc4cccc(Br)c4)ncnc3cc21,115,87,93,88,78,78,101,97,72,28
O=C1NC(=O)/C(=C/c2ccc3c(c2)OC(F)(F)O3)S1,105,108,72,52,106,37,117,97,101,107
Nc1ccc2ncnc(NCCc3ccc(Oc4ccccc4)cc3)c2c1,108,109,86,75,89,90,98,78,93,109
NC(=O)c1ccc2[nH]c(-c3ccc(Oc4ccc(Cl)cc4)cc3)nc2c1,99,105,105,77,91,67,101,90,94,106

# — ChEMBL document CHEMBL2218924, “A broad activity screen in support of a chemogenomic map for kinase signalling research and drug discovery” (Biochem J, 2013)
